Measurements: PubChem BioAssay (NCI)
About 79,000 compounds went through this panel and 15% of them were active in at least one assay; those are over-represented in the sample as a whole. No stated cut-off is given here; in the data, active means growth inhibition above about 70%; inactive means the rest.

Key:
[1] = NCI Yeast Anticancer Drug Screen. Data for the rad50 strain (AID 155);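 further: 0% = growth of vehicle-only cultures of the same strain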; conditions: S. cerevisiae rad50 strain growth inhibition; at 50.0 µM; active compounds read high
Method in brief: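 Cells are treated with compound, grown, and their growth is then scored against vehicle-only cultures of the same repair-deficient yeast strain.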

[2] = NCI Yeast Anticancer Drug Screen. Data for the mec2-1 strain (AID 157); conditions: S. cerevisiae mec2-1 strain, at 50.0 µM, active compounds read high
Method in brief: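 mec2-1 yeast strain, carrying an alteration in DNA damage repair or cell cycle control, was exposed to compounds; growth inhibition was measured relative to vehicle-treated controls.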

[3] = NCI Yeast Anticancer Drug Screen. Data for the sgs1 mgt1 strain (AID 161);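 further: 0% = growth of cultures given vehicle only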; conditions: S. cerevisiae sgs1 mgt1 strain, at 50.0 µM, active compounds read high
Method in brief: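 Compounds are added to genetically altered yeast, and growth is compared with cultures given vehicle alone to give percent inhibition.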

[4] = NCI Yeast Anticancer Drug Screen. Data for the cln2 rad14 strain (AID 165);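 further: 0% = growth equal to vehicle treated cultures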; conditions: S. cerevisiae cln2 rad14 strain, at 50.0 µM, active compounds read high
Method in brief: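 Yeast carrying cln2 and rad14 alterations (cell cycle control and DNA damage repair) were exposed to compounds. Growth inhibition was measured against vehicle-treated controls.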

[5] = NCI Yeast Anticancer Drug Screen. Data for the bub3 strain (AID 167); conditions: S. cerevisiae bub3 mutant strain, at 50.0 µM, active compounds read high
Method in brief: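 Part of a panel of yeast mutants defective in DNA damage repair or cell cycle regulation. Each strain is grown with compound, and inhibition is calculated relative to solvent-treated cultures.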

[6] = NCI Yeast Anticancer Drug Screen. Data for the mlh1 rad18 strain (AID 175); conditions: S. cerevisiae mlh1 rad18 strain growth inhibition; at 50.0 µM; active compounds read high
Method in brief: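 Growth inhibition of the yeast strain was measured after compound exposure and expressed relative to vehicle-treated controls. The strain carries defined defects in DNA damage repair.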

Measured: growth inhibition

CCOC(=O)n1cccc(C)c1=N
inactive: [1] -10.1% | [2] 13.7% | [3] 18.9% | [4] -17.2% | [5] -8.85% | [6] 27.1%

O=C(Nc1nc(=S)c2c(ncn2CCO)[nH]1)c1ccccc1
inactive: [1] 4.95% | [2] -14% | [3] 8.6% | [4] 12.9% | [5] 4.7% | [6] -0.7%

CCOC(=O)Nc1ccc(C2OCCS2)cc1 (stereo not given)
inactive: [1] 1.05% | [2] -21.6% | [3] 9.45% | [4] -0.65% | [5] -19.8% | [6] 10.2%

O=c1cc(-c2ccc(Cl)cc2)oc2cc(OCCCOc3ccc4c(=O)cc(-c5ccc(Cl)cc5)oc4c3)ccc12
inactive: [1] 40.9% | [2] 37.5% | [3] 12.8% | [4] -33.1% | [5] 19.9% | [6] 25.1%

CC(O)C(=O)OCCOCCOC(=O)C(C)O (stereo not given)
inactive: [1] 21.4% | [2] 4.1% | [3] 10.8% | [4] -11.8% | [5] 11.8% | [6] 7.4%

O=C(N/N=C\c1ccncc1)Nc1ccc(N=Nc2ccccc2)cc1
inactive: [1] 13.2% | [2] 6.05% | [3] 17.6% | [4] -2.6% | [5] 5.9% | [6] 19.6%

C=CCOc1ccc2cc(Br)ccc2c1
inactive: [1] 3.85% | [2] -2.55% | [3] 6.3% | [4] -24.1% | [5] 4.4% | [6] 14.9%

CCOC(=O)C1(C)OC1c1ccc([N+](=O)[O-])cc1 (stereo not given)
inactive: [1] -16.3% | [2] 5.45% | [3] -4.5% | [4] -15.6% | [5] -9.85% | [6] -9.85%

COC(=O)/C(=N\N)C(C(=O)C(=O)Nc1nc(=S)[nH][nH]1)c1nc2ccc([N+](=O)[O-])cc2[nH]c1=O (stereo not given)
inactive: [1] 2.3% | [2] -7.65% | [3] 10.1% | [4] 11.7% | [5] 29% | [6] 22.6%

CCCCCCc1c(N)nc(N)[nH]c1=O
inactive: [1] 4.3% | [2] 9.35% | [3] -11.2% | [4] -36.8% | [5] -12.9% | [6] -14.2%

CC1=NN(C(=O)c2cccnc2)C(=O)C1N=Nc1ccc(S(=O)(=O)N=C(N)N)cc1 (stereo not given)
inactive: [1] 4.8% | [2] -14.6% | [3] -12.4% | [4] -6.5% | [5] 0% | [6] -21.9%

Cc1cc(C(=O)C=[N+]=[N-])c(CN2C(=O)c3ccccc3C2=O)c(=O)n1C
inactive: [1] -0.8% | [2] -9.55% | [3] -3.4% | [4] 5.95% | [5] -13.5% | [6] 1.4%

Oc1ccc(C(c2ccc(O)cc2)c2ccc(O)cc2)cc1
inactive: [1] 2.1% | [2] 3.9% | [3] 29.9% | [4] 19.1% | [5] 22.1% | [6] -18.2%

CCOC(=O)c1ccccc1O
inactive: [1] -17.8% | [2] -5.8% | [3] -8.6% | [4] -38.4% | [5] -12.4% | [6] 9.5%

CCCCC(CC)(CC(=O)O)CC(=O)O
inactive: [1] 10.4% | [2] 9.85% | [3] 12.3% | [4] -14.8% | [5] 7.85% | [6] 7.1%

c1ccc(CNc2ncncc2-c2ccccc2)cc1
inactive: [1] 2.75% | [2] 3.85% | [3] 17.4% | [4] 9.1% | [5] 1.6% | [6] 5.15%

Cc1nc2c(o1)C(=Nc1ccccc1)c1ccccc1C2=Nc1ccccc1
inactive: [1] -7.45% | [2] -23.4% | [3] 1.45% | [4] -13.9% | [5] -20.1% | [6] -9.65%

COc1ccc(C2=C(c3ccccc3)C(C)(C)Oc3ccc4ccccc4c32)cc1
inactive: [1] -44.8% | [2] -0.05% | [3] -5.9% | [4] 14.2% | [5] -2.8% | [6] -7.3%

Cc1nn(C(=O)c2cccnc2)c(-c2ccccc2)c1N=Nc1ccc(C(=O)O)cc1
inactive: [1] -16.5% | [2] 11.2% | [3] 4.65% | [4] 29.4% | [5] -2.8% | [6] 18.8%

C[C@@H]1OC2(O)[C@H]3CCCN3S(=O)(=O)CCN2C1=O (stereo not given in full)
inactive: [1] 30.5% | [2] -14.8% | [3] -8.05% | [4] 16.7% | [5] -11.7% | [6] -1.2%
